Screens: PubChem BioAssay, The Scripps Research Institute Molecular Screening Center
PAFAH1B3 FP inh = inhibitors of human PAFAH1B3; inhibition, % at 3.39 µM; recombinant PAFAH1B3, FP-rhodamine probe, fluorescence polarization; 340,000 compounds, 0.28% hits;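 active = inhibition above the screen-wide average of all tested compounds plus 3 SD, cut at about 25% in these data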;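 also: 0% = enzyme with DMSO only and 100% = wells lacking PAFAH1B3 protein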
PP5 primary = PP5 (human) phosphatase inhibition; P53041; purified PP5c, OMFP substrate fluorescence; inhibition, % at 6.7 µM; 320,000 compounds, 0.18% hits; AID 1987;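 active = inhibition above the campaign's mean inhibition across all tested compounds plus 3 SD, cut at about 9.5% in these data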;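 also: 0% = DMSO only and 100% = 100 µM cantharidin control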
Target sequence (P53041 whole entry, looked up): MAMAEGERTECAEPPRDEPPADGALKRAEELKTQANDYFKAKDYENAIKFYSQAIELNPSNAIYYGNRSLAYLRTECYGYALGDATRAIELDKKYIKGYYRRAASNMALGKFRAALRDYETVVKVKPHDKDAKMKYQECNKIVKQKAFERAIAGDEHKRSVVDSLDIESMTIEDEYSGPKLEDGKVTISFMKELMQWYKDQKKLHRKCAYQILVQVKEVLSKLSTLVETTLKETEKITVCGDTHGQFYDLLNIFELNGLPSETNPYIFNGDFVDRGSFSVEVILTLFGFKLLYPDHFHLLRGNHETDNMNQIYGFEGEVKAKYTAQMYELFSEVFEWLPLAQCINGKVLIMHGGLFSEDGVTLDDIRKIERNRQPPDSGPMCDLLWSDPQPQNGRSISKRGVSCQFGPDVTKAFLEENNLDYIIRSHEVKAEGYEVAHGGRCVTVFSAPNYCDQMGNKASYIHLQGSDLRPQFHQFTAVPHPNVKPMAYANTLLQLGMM
PAFAH1B2 FP inh = blocks human PAF acetylhydrolase 1b catalytic subunit 2 | P68402 | recombinant PAFAH1B2, FP-rhodamine activity probe, fluorescence polarization | inhibition, % at 3.39 µM | 340,000 compounds, 1.2% hits | AID 492953;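 active = inhibition above the mean of all tested compounds plus 3 SD, cut at about 24% in these data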;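 also: 0% = enzyme with DMSO and 100% = wells lacking PAFAH1B2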
PAFAH2 inh = inhibitors of human PAFAH2; Q99487; recombinant PAFAH2, FP-rhodamine activity probe, fluorescence polarization; inhibition, % at 3.39 µM; 340,000 compounds, 0.99% hits;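 active = inhibition above the mean over all tested compounds plus 3 SD, cut at about 30% in these data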;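 also: inhibitors block probe labeling of enzyme so polarization drops; 0% = enzyme with DMSO and 100% = wells lacking PAFAH2 protein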
pPAFAH FP inh = inhibitors of human plasma PAF acetylhydrolase (pPAFAH) | Q13093 | recombinant pPAFAH, FP-rhodamine probe fluorescence polarization | 330,000 compounds, 1.5% hits | inhibition, % at 3.39 µM;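 active = inhibition above the mean inhibition across the screen plus 3 SD, cut at about 25% in these data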;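 also: inhibitors block binding of the rhodamine activity-based probe so polarization drops; 0% = enzyme with DMSO and 100% = wells lacking pPAFAH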
CTSL1 counter = blocks F. hepatica cathepsin L1 in PFM18AAP counter-screen. recombinant F. hepatica cathepsin L1, Z-Leu-Arg-MCA fluorescence. inhibition, % at 5.96 µM. 300,000 compounds, 0.49% hits;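 active = inhibition above the mean of all tested compounds plus 3 SD, set per screening campaign, cut at about 17% in these data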;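 also: 0% = plate median of test compound wells and 100% = 1 µM Z-Phe-Ala-diazomethylketone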
Active calls of the source: *; nt = no result given. Sampled rows, rich in hits. Any-hit rate of the full collection: about 3%.

SMILES	PAFAH1B3 FP inh	PP5 primary	PAFAH1B2 FP inh	PAFAH2 inh	pPAFAH FP inh	CTSL1 counter
COc1ccc(NS(=O)(=O)c2ccc(Cl)c(NC(=O)c3ccccc3F)c2)cc1	1	nt	-2	1	7	nt
CN(/C(=N/S(=O)(=O)c1cccs1)c1ccccc1)c1ccccc1	6	2	13	2	8	-8
CC(C)(C)NC(=O)NC(=O)CSc1ccc(S(=O)(=O)N2CCCCC2)cn1	2	3	27*	9	0	nt
CC(=O)c1cccc(NC(=O)c2cccc3ccccc23)c1	8	3	0	8	3	0
O=C(NCc1ccc2c(c1)OCO2)c1ccc(CS(=O)(=O)Cc2cccc(Cl)c2)o1	5	5	10	-3	25*	2
COc1ccc([N+](=O)[O-])cc1N(CC(=O)NCC1CCCO1)S(C)(=O)=O (configuration not stated)	8	1	0	2	2	3
CC(=O)c1ccc(NC(=S)NC2CCCC(C)C2C)cc1 (configuration not stated)	3	3	8	-3	34*	2
C=CCn1c(NS(=O)(=O)c2ccccc2)c(S(=O)(=O)c2ccc(C)cc2)c2nc3ccccc3nc21	7	13*	3	3	10	1
COc1cc(SC)ccc1C(=O)Nc1ccc2ncccc2c1	2	1	1	3	1	0
O=C1/C(=C/Nc2ccc3c(c2)OCO3)CCc2ccccc21	8	2	7	16	17	0
Cc1ccc(C2CC(=O)Oc3cc(O)ccc32)cc1 (configuration not stated)	34*	1	24*	26	17	4
CSCCC(NC(=O)c1ccco1)C(=O)NCCc1ccc(Cl)cc1 (configuration not stated)	10	nt	28*	2	6	nt
CCOc1ccc(S(=O)(=O)Nc2nc3ccccc3nc2Nc2ccc(N3CCOCC3)cc2)cc1	5	7	8	19	33*	3
CCOc1cc(N2CCOCC2)c(OCC)cc1NC(=O)COC(=O)c1ccccc1C	1	1	3	-6	6	-8
Cn1nc(C(=O)NNC(=O)Cc2ccc(S(=O)(=O)N3CCOCC3)s2)c2ccccc2c1=O	7	nt	5	6	nt	nt
CC(C)C1Nc2ccc(S(N)(=O)=O)cc2C2C=CCC21 (configuration not stated)	8	2	32*	5	9	0
CCOc1ccc(NS(=O)(=O)c2ccc(C(=O)NCCCN3CCOCC3)cc2)cc1	12	1	3	-4	31*	-3
O=C(Nc1cccc(Cl)c1)N1CCN2C(=O)c3ccccc3C12c1ccccc1 (configuration not stated)	-3	0	25*	-6	0	3
CC(C)NC(=O)c1sc(=S)n2c1[nH]c(=O)c1ccc(C(=O)NCCc3ccc(Cl)cc3)cc12	12	2	15	10	17	-1
COC(=O)c1cc(C(=O)c2cccc(Cl)c2Cl)cn1C	5	3	2	10	25*	-3
COc1ccc(-c2nc(CS(=O)(=O)CC(=O)NCCCN3CCN(C)CC3)c(C)o2)cc1	2	-1	3	2	-2	0
O=[N+]([O-])c1cccc(-c2ccc3nnc(SCc4cccnc4)n3n2)c1	0	nt	-4	0	nt	nt
COc1cc(CC(=O)O)ccc1O	-2	0	-2	1	34*	2
O=[N+]([O-])C(=C1Nc2ccccc2N1)C(Cl)=C(Cl)Cl	15	0	-2	10	5	20*
C/C(CC(=O)Nc1ccc(Cl)c(Cl)c1)=N\NC(N)=S	9	3	3	-2	-8	30*
SMILES	PAFAH1B3 FP inh	PP5 primary	PAFAH1B2 FP inh	PAFAH2 inh	pPAFAH FP inh	CTSL1 counter
Cc1ccc(S(=O)(=O)n2nc(OC(=O)c3c(-c4ccccc4Cl)noc3C)cc2N)cc1	11	2	11	1	-6	-2
CCOc1cc(N2CCOCC2)c(OCC)cc1NC(=O)COC(=O)c1cc(C)oc1C	-3	0	1	5	1	41*
Cc1ccc(S(=O)(=O)N2CCC(C(=O)OCC(=O)N3CC(C)CC(C)C3)CC2)cc1C (configuration not stated)	-4	-1	2	10	8	4
NS(=O)(=O)c1cccc(NC(=O)COC(=O)CSCc2ccccc2)c1	8	nt	2	14	28*	nt
Cc1ccnc(NC(=O)CNC(=O)c2ccccc2Br)c1	1	1	0	-7	2	0
Cc1cc(O)c2c(c1)C(=O)c1cc(O)cc(O)c1C2=O	20	1	4	10	30*	10
C/C(=N\NC(=O)CNC(=O)c1cccc(F)c1)c1ccc2ccccc2c1	-3	0	0	4	5	1
O=C(O)c1cc(NS(=O)(=O)c2ccc(F)cc2)cc(NS(=O)(=O)c2ccc(F)cc2)c1	5	nt	42*	32*	15	nt
O=C(O)CCc1ccc(-c2ccc(Br)cc2)n1-c1ccc(O)cc1	0	nt	33*	1	nt	nt
O=C(Nc1ccccc1-c1nc2ccccc2[nH]1)c1ccc(S(=O)(=O)N2CCCCC2)cc1	-32	nt	-23	-50	nt	nt
O=C(c1ccc(S(=O)(=O)Nc2ccccc2)cc1)N1CCCC(C(F)(F)F)C1 (configuration not stated)	-2	1	1	3	28*	3
O=C1c2ccccc2C(=O)N1CCC(c1ccc(F)cc1)c1ccco1 (configuration not stated)	4	1	7	-2	5	18*
O=C(O)c1cc(S(=O)(=O)Nc2ccccc2C(=O)O)ccc1O	-3	-2	1	-1	4	0
O=[N+]([O-])c1ccccc1Oc1cnc2ccccc2n1	-1	-1	3	2	5	13
CC1CCC2(CC1)SCC(=O)N2c1ccccc1 (configuration not stated)	8	2	27*	-1	8	-2
O=C(O)Cc1ccc(O)cc1	8	1	2	5	2	-2
O=[N+]([O-])c1cc(C(F)(F)F)ccc1Sc1nccn1Cc1ccccc1	9	5	70*	3	7	0
